A short description of assay [1]: Nuclear factor erythroid 2-related factor 2/antioxidant responsive element (Nrf2/ARE) small molecule agonists: qHTS cell viability counter screen in human keratinocytes (AID 1919968; active = well fitted curve in the direction sought with a large enough effect in the repeat runs; an effect the other way counts as inactive or inconclusive; also: nearly all actives have a fitted effect of over 55% in size). The method in brief: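 Cytotoxicity was multiplexed with the Nrf2/ARE luciferase assay in the same wells. Stably transfected HaCaT keratinocytes were treated with test compounds for 23 h at 37 C. Cell viability was then measured by CellTiter-Fluor fluorescence.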

Assay [2] is described as follows: Nuclear factor erythroid 2-related factor 2/antioxidant responsive element (Nrf2/ARE) small molecule agonists: luciferase reporter gene qHTS assay in human keratinocytes (AID 1919969). Also: nearly all actives have a fitted effect of over 35% in size. Also: potency is read from the fitted curve at half-maximal effect.
In assay [3] the target is Gonadotropin-releasing hormone receptor (Homo sapiens) (UniProt P30968). As to the kind of experiment: Human gonadotropin-releasing hormone receptor (GnRHR) small molecule agonists, calcium flux assay in GnRHR-HEK293 cells (AID 1920063). Also: nearly all actives have a fitted effect of over 35% in size. The method in brief: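 Agonist activity was measured as intracellular calcium flux in HEK293 cells engineered to stably express human GnRHR. After dye loading for 1 hour at 37 C, compounds in DMSO were added and fluorescence was followed for 3 minutes.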
A general note: Calcium flux is commonly read through the fluorescence of an indicator in the cells.

The target of assay [4] is KiSS-1 receptor (Homo sapiens) (UniProt Q969F8). Kind of assay: Human kisspeptin (KISS1R) small molecule agonists, calcium flux assay in KISS1R-HEK293 cells (AID 1920064; active = well fitted curve in the direction sought with a large enough effect in the repeat runs; an effect the other way counts as inactive or inconclusive). The method in brief:
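Agonist activity is monitored as intracellular calcium rise in engineered HEK293 cells carrying human KISS1R. Cells are dye-loaded for 1 h at 37 C before compound addition, and fluorescence is recorded for 3 min.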

Assay [5] is described as follows: G protein-coupled receptor (GPCR) small molecule agonists, calcium flux assay: HEK293 wild type cell line counter screen (AID 1920065). The method in brief:
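Seed cells, incubate 18 h (37 C, 5% CO2); add calcium dye, 1 h at 37 C; pin-transfer compounds, ATP control or DMSO; read fluorescence 480/540 nm each second for 3 min.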

Assay [6] is described as follows: p53 small molecule agonists, cell-based qHTS assay with human liver microsomes (AID 1963577). The method in brief: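 Fluorescence of the beta-lactamase reporter in p53RE-bla cells, detected with LiveBLAzer substrate (2 h, room temperature, dark), served as the read-out after 16 h compound exposure at 37 C with human liver microsomes and NADPH, each 0.5 mg/mL final.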
For orientation: qHTS replaces the single test concentration by a dilution series.

The nature of assay [7]: p53 small molecule agonists, cell-based qHTS assay with rat liver microsomes (AID 1963578). In short, it runs like this: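 Cells carrying a p53 response element–beta-lactamase reporter were plated and rested 5 h, then dosed with compound in DMSO plus rat liver microsomes and NADPH, each at 0.5 mg/mL final. After 16 h at 37 C, LiveBLAzer substrate was added for 2 h.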
Assay [8] can be described thus: p53 small molecule agonists, cell-based qHTS assay: qHTS cell viability counter screen (AID 1963581). Also: nearly all actives have a fitted effect of over 45% in size. The method in brief:
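Viability was counter-screened in parallel with the p53 agonist reporter by measuring intracellular ATP luminescence in the same HCT-116 p53RE-bla wells after 16 h compound treatment at 37 C.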

The nature of assay [9]: p53 small molecule agonists, cell-based qHTS assay (AID 1963582; active = well fitted activation curve with a large enough effect in the signal ratio in the repeat runs, not every such curve was filed as active; the % refers to the signal ratio). In short, it runs like this:
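Cells carrying a p53-responsive bla reporter are treated with test compounds for 16 h at 37 C; beta-lactamase activity is then detected with LiveBLAzer B/G FRET substrate after 2 h at room temperature.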

For assay [10], the target named is 5-hydroxytryptamine receptor 2A (Homo sapiens) (UniProt P28223). As to the kind of experiment: 5-hydroxytryptamine receptor 2A (HTR2A) small molecule antagonists, cell-based qHTS assay (AID 1963586). Also: nearly all actives have a fitted effect of over 45% in size. In short, it runs like this: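 CHO cells stably expressing human HTR2A were plated for 18 h at 37 C, then loaded with calcium dye for 1 h. Compounds were preincubated 5 min at room temperature before DOI (4 nM solution) was added. Kinetic fluorescence was read for 3 min.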

Assay [11] shares this target. Kind of assay: 5-hydroxytryptamine receptor 2A (HTR2A) small molecule agonists, cell-based qHTS assay (AID 1963587). Also: nearly all actives have a fitted effect of over 30% in size. In short, it runs like this: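 HTR2A-CHO cells, plated 18 h at 37 C/5% CO2, dye-loaded 1 h at 37 C; compounds in DMSO added by pin tool (agonist mode). Intracellular calcium flux read as kinetic fluorescence on FDSS over 2 min at 1 s intervals.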
Assay [12] deals with Muscarinic acetylcholine receptor M1 (Homo sapiens) (UniProt P11229). Kind of assay: Cholinergic receptor muscarinic 1 (CHRM1) small molecule antagonists, cell-based qHTS assay (AID 1963588). Also: nearly all actives have a fitted effect of over 40% in size. The method in brief:
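Compounds were tested at 15 concentrations in three independent runs. Dye-loaded CHRM1-CHO cells were exposed 5 min at room temperature before stimulation by acetylcholine added at 50nM. Intracellular calcium was read kinetically on FDSS for 3 min.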

The target is the same in assay [13]. As to the kind of experiment: Cholinergic receptor muscarinic 1 (CHRM1) small molecule agonists, cell-based qHTS assay (AID 1963589). Also: nearly all actives have a fitted effect of over 35% in size. The method in brief: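 Cells were plated and incubated 18 h at 37 C/5% CO2, loaded with calcium dye for 1 h at 37 C, then treated with compounds in DMSO. Fluorescence was recorded kinetically at 1 sec intervals.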
The nature of assay [14]: cAMP Responsive Elements (CRE) small molecule agonists, cell-based qHTS assay (AID 1963590). In short, it runs like this: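 Cells carrying a CRE-driven beta-lactamase reporter (HEK 293T) are seeded, incubated overnight (18 h), and treated with test compounds for 3 h at 37 C; reporter activity is then detected with a FRET substrate after 2 h at room temperature.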
The nature of assay [15]: cAMP Responsive Elements (CRE) small molecule antagonists, cell-based qHTS assay (AID 1963591; active = well fitted inhibition curve with a large enough effect in the signal ratio in the repeat runs, not every such curve was filed as active; the % refers to the signal ratio). The method in brief: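 Cells (CRE-bla HEK 293T, DMEM with 10% dialyzed FBS and 25 mM HEPES) are seeded and incubated 18 h. Compounds are added with NKH477 agonist at 0.25 uM final for 3 h, then FRET substrate for 2 h.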
Assay [16] concerns the target Beta-2 adrenergic receptor (Homo sapiens) (UniProt P07550). Kind of assay: Adrenergic beta2 receptor (ADRB2) small molecule antagonists, cell-based qHTS assay (AID 1963592). Also: series mostly up to about 92 µM; nearly all actives have a fitted effect of over 50% in size. In short, it runs like this:
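Assay format: CHO-ADRB2 cells, 18-20hr seeding at 37C/5% CO2, then compound plus 1nM isoproterenol agonist mix for 0.5hr RT. Homogeneous time-resolved fluorescence cAMP detection after 1hr, expressed as 665/615 nm ratio.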

Assay [17] shares this target. Kind of assay: Adrenergic beta2 receptor (ADRB2) small molecule agonists, cell-based qHTS assay (AID 1963593).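 Also: CHO cells stably overexpressing human ADRB2.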 The method in brief:
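CHO cells stably over-expressing ADRB2 were plated overnight at 37C, then dosed with compounds plus a stimulation mix containing 100uM IBMX and 25uM Ro-20-1724 for 0.5hr at room temperature. cAMP was measured by HTRF competition, 1hr.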

The target in assay [18] is D(2) dopamine receptor (Homo sapiens) (UniProt P14416). As to the kind of experiment: Dopamine D2 receptor (DRD2) small molecule agonists, cell-based qHTS assay (AID 1963594). Also: nearly all actives have a fitted effect of over 35% in size. In short, it runs like this:
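HEK293 cells stably expressing DRD2 were cultured 24 h at 37 C, then given Ro20-1724 (0.1 mM final) and compounds for 10 min at room temperature. NKH477 (200nM) was then added for 30 min. cAMP was read by HTRF.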

Assay [19] has the same target. Kind of assay: Dopamine D2 receptor (DRD2) small molecule antagonists, cell-based qHTS assay (AID 1963595; active = well fitted inhibition curve with a large enough effect in the signal ratio in the repeat runs, with a control signal flat; the % refers to the signal ratio). In short, it runs like this:
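DRD2-HEK293; 0.1 mM Ro20-1724; cpd 10 min RT; NKH477 200 nM + quinpirole 12 nM, 30 min RT; HTRF cAMP (cAMP-d2/anti-cAMP cryptate), 665/620 nm ratio after 1 h.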

A short description of assay [20]: p53 small molecule agonists, cell-based qHTS assay with human liver microsomes: qHTS cell viability counter screen (AID 1963579). Also: nearly all actives have a fitted effect of over 45% in size. In short, it runs like this:
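Cytotoxicity counter screen: p53RE-bla, 4,000 cells/well; 5 h settle, 37 C/5% CO2; cpd + HLM 0.5 mg/mL + NADPH 0.5 mg/mL (final); 16 h, 37 C; CellTiter-Glo, 30 min RT, luminescence.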

Results filed as inconclusive are left out. Activity calls are given as the source filed them. Unless noted, calls follow the shape of the full dose curve.

Chain of Muscarinic acetylcholine receptor M1 (Homo sapiens) (P11229 whole entry, looked up): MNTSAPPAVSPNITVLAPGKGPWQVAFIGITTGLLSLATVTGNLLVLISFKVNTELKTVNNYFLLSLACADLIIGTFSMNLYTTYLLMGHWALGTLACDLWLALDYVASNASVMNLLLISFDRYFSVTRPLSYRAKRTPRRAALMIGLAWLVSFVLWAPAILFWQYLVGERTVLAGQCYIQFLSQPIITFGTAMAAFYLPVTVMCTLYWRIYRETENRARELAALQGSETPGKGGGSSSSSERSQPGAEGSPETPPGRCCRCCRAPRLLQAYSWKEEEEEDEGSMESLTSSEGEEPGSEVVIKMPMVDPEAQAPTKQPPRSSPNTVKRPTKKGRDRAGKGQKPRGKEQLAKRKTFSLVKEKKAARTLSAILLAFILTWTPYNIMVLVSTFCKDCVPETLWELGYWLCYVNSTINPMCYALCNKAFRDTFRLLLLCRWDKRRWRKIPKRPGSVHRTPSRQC
Chain of Beta-2 adrenergic receptor (Homo sapiens) (P07550 whole entry, looked up): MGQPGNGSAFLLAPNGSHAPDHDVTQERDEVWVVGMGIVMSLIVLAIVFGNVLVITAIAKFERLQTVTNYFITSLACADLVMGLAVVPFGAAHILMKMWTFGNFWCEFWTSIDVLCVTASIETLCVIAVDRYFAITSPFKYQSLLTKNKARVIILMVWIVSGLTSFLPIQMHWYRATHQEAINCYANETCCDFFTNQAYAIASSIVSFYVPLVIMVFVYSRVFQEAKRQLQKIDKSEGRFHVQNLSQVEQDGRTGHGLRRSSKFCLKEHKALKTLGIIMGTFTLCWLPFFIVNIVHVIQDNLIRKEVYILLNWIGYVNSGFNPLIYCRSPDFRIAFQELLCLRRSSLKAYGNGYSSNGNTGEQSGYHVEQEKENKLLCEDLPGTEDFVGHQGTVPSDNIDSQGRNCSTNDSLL
Chain of KiSS-1 receptor (Homo sapiens) (Q969F8 whole entry, looked up): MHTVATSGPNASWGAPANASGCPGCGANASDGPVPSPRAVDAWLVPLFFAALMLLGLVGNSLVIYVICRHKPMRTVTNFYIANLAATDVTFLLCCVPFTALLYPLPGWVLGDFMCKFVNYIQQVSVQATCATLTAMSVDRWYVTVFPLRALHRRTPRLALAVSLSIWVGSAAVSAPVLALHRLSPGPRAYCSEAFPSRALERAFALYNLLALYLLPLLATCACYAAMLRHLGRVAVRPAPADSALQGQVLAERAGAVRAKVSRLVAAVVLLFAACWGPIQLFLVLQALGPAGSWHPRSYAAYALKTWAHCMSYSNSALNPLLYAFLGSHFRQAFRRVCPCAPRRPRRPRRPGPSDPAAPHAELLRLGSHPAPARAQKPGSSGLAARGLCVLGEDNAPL
Chain of D(2) dopamine receptor (Homo sapiens) (P14416 whole entry, looked up): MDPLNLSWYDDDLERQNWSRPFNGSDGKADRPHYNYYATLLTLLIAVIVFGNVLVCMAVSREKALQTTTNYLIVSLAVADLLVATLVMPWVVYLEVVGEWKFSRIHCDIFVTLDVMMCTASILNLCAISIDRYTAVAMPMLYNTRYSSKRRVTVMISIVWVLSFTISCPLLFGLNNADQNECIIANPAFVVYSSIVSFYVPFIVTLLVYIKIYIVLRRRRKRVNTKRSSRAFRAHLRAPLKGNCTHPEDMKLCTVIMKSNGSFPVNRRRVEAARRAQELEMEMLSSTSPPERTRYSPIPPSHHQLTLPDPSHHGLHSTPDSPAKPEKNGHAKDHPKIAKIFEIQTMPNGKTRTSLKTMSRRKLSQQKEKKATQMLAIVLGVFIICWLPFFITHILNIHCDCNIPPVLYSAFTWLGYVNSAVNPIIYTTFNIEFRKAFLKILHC
Chain of Gonadotropin-releasing hormone receptor (Homo sapiens) (P30968 whole entry, looked up): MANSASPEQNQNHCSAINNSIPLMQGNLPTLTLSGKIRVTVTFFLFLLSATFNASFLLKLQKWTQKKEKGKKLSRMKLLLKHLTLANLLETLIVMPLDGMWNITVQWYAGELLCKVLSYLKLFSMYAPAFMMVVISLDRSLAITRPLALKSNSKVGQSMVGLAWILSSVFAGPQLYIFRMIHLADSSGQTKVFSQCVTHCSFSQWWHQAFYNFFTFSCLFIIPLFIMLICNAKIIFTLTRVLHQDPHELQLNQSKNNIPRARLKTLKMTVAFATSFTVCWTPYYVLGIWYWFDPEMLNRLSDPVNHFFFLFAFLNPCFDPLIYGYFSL
Chain of 5-hydroxytryptamine receptor 2A (Homo sapiens) (P28223 whole entry, looked up): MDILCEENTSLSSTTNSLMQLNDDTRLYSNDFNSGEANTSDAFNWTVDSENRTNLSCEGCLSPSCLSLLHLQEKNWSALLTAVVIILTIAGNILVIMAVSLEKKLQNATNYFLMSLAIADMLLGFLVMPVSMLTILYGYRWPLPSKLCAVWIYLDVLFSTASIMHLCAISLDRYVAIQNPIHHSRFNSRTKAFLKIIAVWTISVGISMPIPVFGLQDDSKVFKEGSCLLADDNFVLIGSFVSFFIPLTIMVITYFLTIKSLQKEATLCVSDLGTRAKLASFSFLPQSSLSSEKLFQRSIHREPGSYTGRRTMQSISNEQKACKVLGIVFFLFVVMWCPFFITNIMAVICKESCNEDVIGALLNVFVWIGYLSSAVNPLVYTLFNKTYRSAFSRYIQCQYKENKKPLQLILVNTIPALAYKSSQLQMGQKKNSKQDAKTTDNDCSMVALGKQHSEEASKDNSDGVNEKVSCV

Regarding `CCOCCOCC`, the Potency entry in assay [1], in [2], in assay [3], in assay [4], in assay [5] and in [6] was “inactive” each time. The Potency result in [7], in assay [8], in [9], in assay [10], in assay [11] and in [12] was “inactive” each time. Further, the Potency entry in assay [13], in assay [14], in assay [15], in [16], in assay [17] and in assay [18] was “inactive” throughout. In addition, in assay [19], the Potency entry is “inactive”.
On to `CCOCCOCCOCC`, for which the Potency result in assay [1], in [2], in assay [3], in assay [4], in assay [5] and in assay [6] was “inactive” in each case. Also, the Potency result in assay [7], in assay [20], in [8], in assay [10], in assay [11] and in [12] was “inactive” in each case. Further, the Potency entry in assay [13], in assay [14], in assay [15], in [16], in assay [17] and in [18] was “inactive” each time.
As to `CCOC(=O)[C@H](CCc1ccccc1)N[C@@H](C)C(=O)N1C(=O)N(C)C[C@H]1C(=O)O`, the Potency result in assay [1], in assay [2], in [3], in assay [4], in assay [5] and in [6] was “inactive” throughout. Also, the Potency result in assay [7], in assay [20], in assay [8], in assay [9], in [10] and in assay [11] was “inactive” throughout. Also, the Potency entry in [13], in [15], in [16], in assay [18] and in [19] was “inactive” each time.
Consider `C1=COCCC1`, for which the Potency result in assay [1], in assay [2], in [3], in assay [4], in [5] and in assay [6] was “inactive” in each case. Also, the Potency result in assay [7], in [8], in assay [9], in assay [10], in [11] and in [12] was “inactive” in each case. Also, the Potency entry in [13], in assay [14], in assay [15], in assay [16], in [17] and in [18] was “inactive” each time. Besides, the Potency entry in assay [19] was “inactive”.
Regarding `[Cl][In]([Cl])[Cl]`, the Potency result in assay [1], in assay [3], in [4], in assay [5], in assay [6] and in assay [7] was “inactive” throughout. Moreover, the Potency entry in [20], in [8], in [9], in assay [10], in assay [11] and in assay [13] was “inactive” each time. For the same compound, the Potency result in assay [14], in [16], in [18] and in assay [19] was “inactive” in each case. Besides, the Potency in assay [2] was 3.44 µM (active).
For `CCCCOCCCC`, the Potency result in assay [1], in assay [2], in assay [3], in [4], in assay [5] and in assay [6] was “inactive” each time. For the same compound, the Potency result in [7], in assay [20], in [8], in assay [9], in [11] and in [12] was “inactive” throughout. Also, the Potency result in [13], in assay [14], in [15], in [16], in assay [17] and in assay [18] was “inactive” in each case.
On to `C=Cc1ccccn1`, for which the Potency result in assay [1], in [2], in [3], in assay [4], in assay [5] and in assay [6] was “inactive” in each case. The Potency entry in assay [7], in assay [20], in [8], in assay [9], in assay [11] and in assay [12] was “inactive” throughout. The Potency result in assay [13], in [14], in [15], in assay [16], in [18] and in [19] was “inactive” each time.
Turning to `SCCSCCS`, the Potency entry in assay [1], in assay [2], in [3], in assay [4], in assay [5] and in [6] was “inactive” each time. The Potency entry in assay [7], in [20], in [8], in assay [9], in assay [10] and in assay [11] was “inactive” each time. Further, the Potency entry in [12], in [14], in assay [15], in assay [16], in assay [17] and in assay [18] was “inactive” in each case. Moreover, in assay [19], the Potency entry is “inactive”.

Source of the values: PubChem BioAssay (Tox21).
